From PubChem BioAssay (NCATS) come the findings set out here.

SMILES strings stand for the structures. Inconclusive results are not listed. A number with no mark means an inactive call. Activity calls are given as the source filed them. Calls follow the shape of the dose curve; as a rule, active = well fitted cell-killing curve with a large enough effect; inconclusive = small, poorly fitted or top-dose-only effect, or effect the other way; inactive = no such curve, though single readings can be large or run the other way.

A short description of assay [1]: Quantitative High-Throughput drug screen in 47 multiple myeloma cell lines against the NCATS MIPE library collection: KMS28PE_JCRB cell viability assay (AID 1918983). Also: nearly all actives have a fitted effect of over 35% in size. In short, it runs like this:
(§1)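 500 cells/well per myeloma line exposed to pinned MIPE 4.0 compounds for 48 h at 37 °C, 5% CO2. Viability read as ATP by CellTiter-Glo luminescence, normalised to DMSO-only (100%) and media-only (0%) wells.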

Assay [2] in a line: Quantitative High-Throughput drug screen in 47 multiple myeloma cell lines against the NCATS MIPE library collection: L363_DSMZ cell viability assay (AID 1918984). Also: nearly all actives have a fitted effect of over 40% in size. A digest of the protocol: as §1
Assay [3] can be described thus: Quantitative High-Throughput drug screen in 47 multiple myeloma cell lines against the NCATS MIPE library collection: KMS34_JCRB cell viability assay (AID 1918985). Also: nearly all actives have a fitted effect of over 40% in size. In short, it runs like this:
as §1

Assay [4] can be described thus: Quantitative High-Throughput drug screen in 47 multiple myeloma cell lines against the NCATS MIPE library collection: OCIMY7_PLB cell viability assay (AID 1918987). Also: nearly all actives have a fitted effect of over 65% in size. The note with it: OCI-MY7 myeloma viability, CellTiter-Glo ATP, 48 h; viability (% of DMSO): at 45.8 µM (top of the series). A digest of the protocol:
as §1
Background: Cellular ATP, detected with luciferase, serves as a proxy for viable cell number.

Assay [5] in a line: Quantitative High-Throughput drug screen in 47 multiple myeloma cell lines against the NCATS MIPE library collection: OCIMY5_PLB cell viability assay (AID 1918988). Also: nearly all actives have a fitted effect of over 65% in size.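 As to viability, % of control: 100% = DMSO-treated wells and 0% = wells with media alone.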 In short, it runs like this: as §1
The nature of assay [6]: Quantitative High-Throughput drug screen in 47 multiple myeloma cell lines against the NCATS MIPE library collection: OPM1_PLB cell viability assay (AID 1918989). Also: nearly all actives have a fitted effect of over 40% in size. In short, it runs like this:
as §1

A short description of assay [7]: Quantitative High-Throughput drug screen in 47 multiple myeloma cell lines against the NCATS MIPE library collection: SKMM1_PLB cell viability assay (AID 1919863). Also: nearly all actives have a fitted effect of over 35% in size. The note with it: SKMM1 myeloma viability, CellTiter-Glo ATP, 48 h; viability: stronger effect = lower value. A digest of the protocol: as §1
The nature of assay [8]: Quantitative High-Throughput drug screen in 47 multiple myeloma cell lines against the NCATS MIPE library collection: U266_ATCC cell viability assay (AID 1919864). Also: nearly all actives have a fitted effect of over 35% in size. A digest of the protocol:
as §1

The nature of assay [9]: Quantitative High-Throughput drug screen in 47 multiple myeloma cell lines against the NCATS MIPE library collection: XG6_PLB cell viability assay (AID 1919865). Also: nearly all actives have a fitted effect of over 40% in size. A digest of the protocol:
as §1

Assay [10] is described as follows: Quantitative High-Throughput drug screen in 47 multiple myeloma cell lines against the NCATS MIPE library collection: LP1_DSMZ cell viability assay (AID 1918982). Also: nearly all actives have a fitted effect of over 35% in size. In short, it runs like this:
as §1
Potency is read from the fitted curve at half-maximal effect.

On to `Nc1ncn([C@@H]2O[C@H](CO)[C@@H](O)[C@@H]2O)c(=O)n1`, for which the Potency in assay [1] is 20900 nM (active); in assay [2], 5900 nM (active); in assay [3], 11800 nM (active); in assay [4], 3720 nM (active); in assay [5], 9350 nM (active); in assay [6] it was 11800 nM (active). For the same molecule, the Potency in [7] is 13200 nM (active); in assay [8], 10500 nM (active); in assay [9], 9350 nM (active).

Regarding `Nc1nc(=O)n([C@H]2C[C@H](O)[C@@H](CO)O2)cc1F`, the Potency result in assay [10] and in assay [5] was “inactive” throughout. Besides, the Potency in assay [3] was 2.6 nM (active); in assay [4], 526 nM (active); in assay [6] it was 46.9 nM (active). Besides, in assay [7], the viability – broadly, a read-out of living cells in per cent, often relative to untreated cells – was 129%.

In the case of `O=C(O)[C@H](CC(=O)N1C[C@@H]2CCCC[C@H]2C1)Cc1ccccc1`, the Potency result in [10], in assay [6] and in assay [8] was “inactive” each time.

`OCCN1C[C@H](O)[C@@H](O)[C@H](O)[C@@H]1CO`: the Potency entry in [10], in assay [2], in [3], in assay [6] and in [9] was “inactive” each time. Besides, in assay [7], the viability is 126%.

Consider `O=C(Nc1ccc(Oc2ccnc3[nH]ccc23)c(F)c1)c1cccn(-c2ccc(F)cc2)c1=O`, for which the Potency entry in assay [10], in assay [6] and in [8] was “inactive” throughout. In addition, the Potency in [7] was 18700 nM (active); in assay [9], 26400 nM (active).

For the molecule `C[C@](Cc1c[nH]c2ccccc12)(NC(=O)OC1C2CC3CC(C2)CC1C3)C(=O)NC[C@H](NC(=O)CCC(=O)O)c1ccccc1` (stereo partly drawn), the Potency result in assay [10], in assay [5] and in assay [8] was “inactive” each time. Besides, the viability in assay [7] was 114%.

`CN(N=O)C(=O)N[C@H]1C(O)OC(CO)[C@@H](O)[C@H]1O` (stereo partly drawn): the Potency result in [10], in [2], in [4], in [6] and in assay [9] was “inactive” each time.

As for `Cc1ccc(-n2[nH]c(C)c(N=Nc3cccc(-c4cccc(C(=O)O)c4)c3O)c2=O)cc1C`, the Potency is 16600 nM (active) in assay [10], 26400 nM (active) in assay [5] and 20900 nM (active) in assay [8]. In assay [2], the Potency entry was “inactive”.

Turning to `CC(C)C[C@H](NC(=O)CNC(=O)c1cc(Cl)ccc1Cl)B1OC(=O)CC(CC(=O)O)(C(=O)O)O1` (stereo partly drawn), the Potency in assay [1] was 52.6 nM (active); in assay [2], 83.3 nM (active); in assay [3] it was 46.9 nM (active); in assay [4], 29.6 nM (active); in [5], 26.4 nM (active); in assay [6], 37.2 nM (active). The Potency in assay [7] is 209 nM (active); in assay [8] it was 52.6 nM (active); in [9] it was 26.4 nM (active).

In the case of `C=C1CCC2[C@](C)(CO)C(O)CC[C@]2(C)C1CC=C1C(=O)OCC1O` (stereo partly drawn), the Potency result in assay [10], in [6], in [8] and in assay [9] was “inactive” in each case. Moreover, in assay [5], the Potency is 42900 nM (active).

`C[N+](C)([O-])CCNc1ccc(NCC[N+](C)(C)[O-])c2c1C(=O)c1c(O)ccc(O)c1C2=O`: the Potency result in [1], in assay [2] and in assay [3] was “inactive” in each case.

On to `O=c1c(O)c(-c2ccc(O)c(O)c2)oc2cc(O)ccc12`, for which the Potency in assay [10] was 23500 nM (active); in assay [4], 6620 nM (active); in assay [5], 20900 nM (active); in assay [6], 18700 nM (active); in assay [9], 18700 nM (active).

For the molecule `O=S(=O)(O)CCSSCCS(=O)(=O)O`, the Potency result in [10], in assay [5], in assay [6] and in assay [9] was “inactive” each time.

As to `C=CC[C@@H]1C=C(C)C[C@H](C)C[C@H](OC)[C@H]2O[C@@](O)(C(=O)C(=O)N3CCCC[C@H]3C(=O)O[C@H](C(C)=C[C@@H]3CC[C@H](O)[C@H](OC)C3)[C@@H](C)[C@@H](O)CC1=O)[C@@H](C)C[C@@H]2OC`, the Potency in assay [1] was 2350 nM (active); in assay [2] it was 1180 nM (active); in [3], 1480 nM (active); in assay [4] it was 2090 nM (active); in assay [5], 662 nM (active); in assay [6] it was 2640 nM (active). Besides, the values for the Potency in assay [7], in [8] and in assay [9] were 1180 nM (active), 1320 nM (active) and 1480 nM (active), respectively.

Take `c1cc(CN2CCCNCCNCCCNCC2)ccc1CN1CCCNCCNCCCNCC1`: the Potency result in assay [1], in assay [2], in assay [3] and in [6] was “inactive” each time. Further, in assay [7], the viability is 136%.

As for `CC(C)N1[N]C(=C2C=c3cc(O)ccc3=N2)c2c(N)ncnc21`, the Potency in assay [1] is 209 nM (active); in assay [2], 59 nM (active); in assay [3], 296 nM (active); in [4], 743 nM (active); in [5] it was 1180 nM (active); in assay [6], 296 nM (active). For the same molecule, the Potency in assay [9] is 296 nM (active).

On to `O=C(NC1CC1)c1cccc(-c2ccc3c(NC(=O)C4CC4)n[nH]c3c2)c1`, for which the Potency in [1] was 10500 nM (active); in assay [3] it was 20900 nM (active); in assay [4], 7430 nM (active); in [5], 332 nM (active); in assay [6] it was 14800 nM (active); in [9], 1480 nM (active). In addition, in [2], the Potency result was “inactive”.

In the case of `CC(C)(C)[C@H](NC(=O)c1ccc(N)c(Cl)c1)C(=O)N1CCC[C@@H]1C(=O)N[C@H](C#N)CC(=O)O`, the viability, % of DMSO control in [1] was 131% [at 3.51 µM]. Further, the viability (% of control) is 111% [at 3.51 µM] in assay [2], 141% [at 3.51 µM] in [6] and 104% [at 3.51 µM] in [9]. For the same molecule, in [3], the viability, percent of control was 103% [at 3.51 µM]. The viability, % of control in [5] was 135% [at 3.51 µM]. In addition, the viability in assay [7] was 125%. For the same molecule, the viability (% of DMSO control) in assay [8] is 129% [at 3.51 µM].

In the case of `Nc1ccc(C(=O)Nc2cccc(-c3nc(N4CCOCC4)c4oc5ncccc5c4n3)c2)cn1`, the Potency in assay [1] was 26400 nM (active); in assay [2] it was 1180 nM (active); in [3], 7430 nM (active); in assay [4] it was 3320 nM (active); in assay [5], 5900 nM (active); in assay [6], 1480 nM (active). In addition, the results for the Potency in [7], in assay [8] and in [9] were 23500 nM (active), 20900 nM (active) and 2960 nM (active), respectively.

Take `CNC(=O)c1ccc(Nc2cc(Nc3ccccc3S(=O)(=O)C(C)C)c3cc[nH]c3n2)nc1`: the Potency in [1] is 9350 nM (active); in assay [2] it was 2350 nM (active); in assay [4], 833 nM (active); in assay [5], 4690 nM (active); in [6], 1660 nM (active); in assay [7], 18700 nM (active). The Potency in assay [8] was 1480 nM (active); in assay [9], 662 nM (active).

On to `CCN(CC)Cc1ccc2cc(COC(=O)Nc3ccc(C(=O)NO)cc3)ccc2c1`, for which the Potency was 662 nM (active) in assay [1]; 372 nM (active) in assay [2]; 418 nM (active) in assay [3]; 372 nM (active) in assay [4]; 372 nM (active) in assay [5]; 264 nM (active) in assay [6]. For the same molecule, the Potency in assay [8] is 662 nM (active).
